By AC50 is commonly meant the concentration giving half of the maximal activity seen.

Assay [1] is described as follows: ATG_ISRE_CIS: Attagene CIS-FACTORIAL HepG2 Assay for human Interferon Regulatory Factor 1 (IRF1) binding to an Interferon-Stimulated Response Element (ISRE) (AID 2282948). The conditions noted are these: HepG2 ISRE cis-reporter (Attagene), mRNA transcription readout; actives raise or lower the signal. Put shortly:
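Signal reflects induction or loss of ISRE-linked reporter mRNA in transiently transfected HepG2 cells after a 24 h treatment, detected by fluorescent RT-PCR fragments on capillary electrophoresis and normalised to DMSO.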

A short description of assay [2]: ATG_M_32_CIS: Attagene CIS-FACTORIAL HepG2 Assay for M32 Transcription Factor (Internal Marker) (AID 2282949).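 Also: background control marker of the multiplexed CIS panel rather than a real target.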 The conditions noted are these: HepG2 Attagene cis-factorial M32 reporter, mRNA; actives raise or lower the signal. The essentials: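 Transient MRTU transfection of HepG2; 24 h compound treatment; TriZol RNA, oligo(dT) RT, reporter PCR, 6-FAM primer extension, HpaI cut, CE. Gain/loss of signal vs DMSO.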

Assay [3] in a line: ATG_M_06_CIS: Attagene CIS-FACTORIAL HepG2 Assay for M06 Transcription Factor (Internal Marker) (AID 2282950). The conditions noted are these: HepG2 Attagene CIS-FACTORIAL M06 internal marker reporter; actives raise or lower the signal. Put shortly:
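Cells (HepG2, transiently carrying cis-driven reporter units) receive chemical for 24 h before RNA isolation. Reporter cDNA is PCR-amplified, FAM-labelled by primer extension, HpaI-digested and sized on a capillary analyser.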

The target in assay [4] is Hypoxia-inducible factor 1-alpha (Homo sapiens) (UniProt Q16665). As to the kind of experiment: ATG_HIF1a_CIS: Attagene CIS-FACTORIAL HepG2 Assay for human Hypoxia Inducible Factor 1 (HIF1A) (AID 2282951). The note with it: HepG2 Attagene cis-factorial HIF1a reporter transcription; actives raise or lower the signal. Put shortly: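 Cis-element reporter constructs were transiently transfected into HepG2 cells, which were treated for 24 h; reporter RNA was reverse-transcribed, amplified, labelled and resolved by capillary electrophoresis.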
Sequence of Hypoxia-inducible factor 1-alpha (Homo sapiens) (Q16665 whole entry, looked up): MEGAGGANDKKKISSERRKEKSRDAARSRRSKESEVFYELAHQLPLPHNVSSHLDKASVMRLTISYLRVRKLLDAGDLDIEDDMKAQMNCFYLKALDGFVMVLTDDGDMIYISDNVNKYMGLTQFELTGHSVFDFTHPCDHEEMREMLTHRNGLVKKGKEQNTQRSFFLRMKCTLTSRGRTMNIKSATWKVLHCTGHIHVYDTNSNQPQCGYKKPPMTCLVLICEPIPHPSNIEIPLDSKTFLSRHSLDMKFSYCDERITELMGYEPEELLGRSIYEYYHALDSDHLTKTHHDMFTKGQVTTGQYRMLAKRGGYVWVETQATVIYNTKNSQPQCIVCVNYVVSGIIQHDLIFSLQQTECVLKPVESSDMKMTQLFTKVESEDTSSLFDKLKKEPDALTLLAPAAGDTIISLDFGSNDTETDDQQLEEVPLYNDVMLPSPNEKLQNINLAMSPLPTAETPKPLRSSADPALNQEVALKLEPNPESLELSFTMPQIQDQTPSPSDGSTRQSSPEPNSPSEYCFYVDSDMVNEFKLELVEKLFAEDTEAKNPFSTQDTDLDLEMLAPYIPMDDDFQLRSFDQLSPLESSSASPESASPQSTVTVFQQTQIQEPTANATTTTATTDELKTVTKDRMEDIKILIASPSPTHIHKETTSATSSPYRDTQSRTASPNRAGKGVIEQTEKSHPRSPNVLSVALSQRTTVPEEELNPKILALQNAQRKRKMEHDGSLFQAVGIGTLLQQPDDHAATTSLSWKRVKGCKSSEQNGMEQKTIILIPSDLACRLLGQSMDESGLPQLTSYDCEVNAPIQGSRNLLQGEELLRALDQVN

For assay [5], the target named is Hepatocyte nuclear factor 6 (Homo sapiens) (UniProt Q9UBC0). In words: ATG_HNF6_CIS: Attagene CIS-FACTORIAL HepG2 Assay for human Hepatocyte Nuclear Factor 6 (HNF6) (AID 2282952). The note with it: HepG2 Attagene cis-factorial HNF6 reporter transcription; actives raise or lower the signal. The essentials:
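Endogenous transcription factor activity in human HepG2 liver cells was captured through cis-regulated reporter constructs. After 24 h treatment, reporter mRNA was measured by RT-PCR with capillary electrophoresis, and activity was fitted in both directions relative to DMSO.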

Assay [6] deals with Heat shock factor protein 1 (Homo sapiens) (UniProt Q00613). As to the kind of experiment: ATG_HSE_CIS: Attagene CIS-FACTORIAL HepG2 Assay for human Heat Shock Transcription Factor 1 (HSE) (AID 2282953). The conditions noted are these: HepG2 HSE cis-reporter, Attagene RNA transcription; actives raise or lower the signal. The essentials: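 Liver-derived HepG2 cells carry transiently introduced multiple reporter units governed by cis promoters. Reporter RNA measured 24 h post-dose through reverse transcription, PCR amplification, fluorescent labelling and capillary electrophoresis, normalised to DMSO.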
Sequence of Heat shock factor protein 1 (Homo sapiens) (Q00613 whole entry, looked up): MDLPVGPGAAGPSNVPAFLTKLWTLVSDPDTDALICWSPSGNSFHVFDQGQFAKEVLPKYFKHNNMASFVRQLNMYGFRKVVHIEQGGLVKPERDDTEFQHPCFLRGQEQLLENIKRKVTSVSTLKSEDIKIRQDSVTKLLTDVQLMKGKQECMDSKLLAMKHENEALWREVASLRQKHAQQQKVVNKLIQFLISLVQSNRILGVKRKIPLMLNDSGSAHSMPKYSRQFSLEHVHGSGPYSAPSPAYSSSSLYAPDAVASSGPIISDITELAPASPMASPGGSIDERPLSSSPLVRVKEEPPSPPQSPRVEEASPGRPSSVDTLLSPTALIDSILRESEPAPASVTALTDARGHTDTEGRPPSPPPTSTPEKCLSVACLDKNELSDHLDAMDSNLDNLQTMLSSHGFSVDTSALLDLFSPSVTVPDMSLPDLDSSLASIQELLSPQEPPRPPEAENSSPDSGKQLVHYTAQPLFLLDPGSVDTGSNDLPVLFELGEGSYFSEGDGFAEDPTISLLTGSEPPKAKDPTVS

Assay [7] can be described thus: ATG_MRE_CIS: Attagene CIS-FACTORIAL HepG2 Assay for human Metal Responsive Element (MRE) (AID 2282954). The conditions noted are these: HepG2 MRE cis-reporter transcription, Attagene multiplex; actives raise or lower the signal. The essentials:
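Multiplexed cis-reporter assay in human HepG2 liver cells, 24 h incubation with test chemical. Reporter transcripts measured by RT-PCR and capillary electrophoresis; values from bidirectional curve fitting versus DMSO.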

Assay [8] is described as follows: ATG_PBREM_CIS: Attagene CIS-FACTORIAL HepG2 Assay for human Phenobarbital-responsive Enhancer Module (PBREM) (AID 2282955). The conditions noted are these: HepG2 PBREM cis-reporter, Attagene multiplexed transcription; actives raise or lower the signal. Put shortly:
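Multiplexed cis-reporter readout in human hepatoma HepG2 cells; PBREM-regulated transcript quantified after 24 h exposure by fluorescent RT-PCR fragment analysis. Signal changes up or down fitted relative to DMSO.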

Assay [9] addresses Paired box protein Pax-6 (Homo sapiens) (UniProt P26367). In words: ATG_Pax6_CIS: Attagene CIS-FACTORIAL HepG2 Assay for human Paired Box 6 (PAX6) (AID 2282956). The note with it: HepG2 CIS-FACTORIAL PAX6 reporter transcription, RNA readout; actives raise or lower the signal. The essentials:
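Values derive from bidirectional curve fitting of reporter mRNA signal relative to DMSO. HepG2 cells bearing transfected cis-regulated MRTUs were exposed for 24 h; transcripts were read by RT-PCR and capillary electrophoresis.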

Assay [10] can be described thus: ATG_PXRE_CIS: Attagene CIS-FACTORIAL HepG2 Assay for human Pregnane X Receptor Element (PXRE) (AID 2282957). The conditions noted are these: HepG2 Attagene CIS-FACTORIAL PXRE reporter, mRNA; actives raise or lower the signal. The essentials:
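Endogenous transcription factor activity in HepG2 was gauged through induction of reporter mRNA driven by a cis-regulating promoter element, sampled 24 h post-treatment. Activity was fitted in both directions against DMSO negative control.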

Assay [11] can be described thus: ATG_PPRE_CIS: Attagene CIS-FACTORIAL HepG2 Assay for human Peroxisome Proliferator-activated Response Element (PPRE) (AID 2282958). The conditions noted are these: HepG2 PPRE cis-element reporter, Attagene transcription factor profiling; actives raise or lower the signal. Put shortly:
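DMSO served as negative control and baseline for bidirectional curve fitting. Signal came from PPRE-regulated reporter mRNA in HepG2 cells, measured 24 h post-dosing by RT-PCR, 6-FAM primer extension and capillary electrophoresis.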

Assay [12] in a line: ATG_RORE_CIS: Attagene CIS-FACTORIAL HepG2 Assay for human RAR-related Orphan Receptor Element (RORE) (AID 2282959). The conditions noted are these: HepG2 Attagene cis-factorial RORE reporter, mRNA; actives raise or lower the signal. The essentials: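 Transfect HepG2 with MRTUs; treat 24 h; extract RNA; RT with oligo(dT); PCR with reporter-specific primers; 6-FAM primer extension; HpaI digest 2 h at 37 C; capillary electrophoresis. Fit vs DMSO, bidirectional.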

A short description of assay [13]: ATG_Sox_CIS: Attagene CIS-FACTORIAL HepG2 Assay for human SRY-box transcription factor (SOX) (AID 2282960). The note with it: HepG2 Attagene cis-factorial SOX reporter, mRNA; actives raise or lower the signal. The essentials: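 Fluorescence-labelled cDNA fragments from reporter transcripts, sized by CE, give the signal. Cells: HepG2, transiently transfected with cis-regulated reporter units. Exposure 24 h; DMSO negative control; bidirectional curve fitting.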

For assay [14], the target named is Transcription factor Sp1 (Homo sapiens) (UniProt P08047). In words: ATG_Sp1_CIS: Attagene CIS-FACTORIAL HepG2 Assay for human Specificity Protein 1 (Sp1) (AID 2282961). The note with it: HepG2 Sp1 cis-reporter transcription, actives raise or lower the signal. Put shortly:
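Chemicals are dosed onto HepG2 cells transfected with multiple cis-promoter reporter constructs, and after 24 h reporter RNA is reverse-transcribed, PCR-amplified and resolved by capillary electrophoresis for fluorescence quantitation; activity is scored up or down against DMSO.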

The nature of assay [15]: ATG_SREBP_CIS: Attagene CIS-FACTORIAL HepG2 Assay for human Sterol Regulatory Element Binding (SREBP) (AID 2282962). The note with it: HepG2 Attagene cis-factorial SREBP reporter, mRNA; actives raise or lower the signal. The essentials:
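Values derive from bidirectional curve fitting with DMSO as baseline. The underlying measurement is reporter mRNA from cis-element-regulated units in transiently transfected HepG2, quantified by RT-PCR and capillary electrophoresis after 24 h exposure.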

Assay [16] deals with Signal transducer and activator of transcription 3 (Homo sapiens) (UniProt P40763). In words: ATG_STAT3_CIS: Attagene CIS-FACTORIAL HepG2 Assay for human Signal Transducer and Activator of Transcription 3 (STAT3) (AID 2282963). The conditions noted are these: HepG2, Attagene cis-factorial STAT3 reporter transcription; actives raise or lower the signal. The essentials: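 Cis-factorial format: endogenous transcription factors in HepG2 drive transfected reporter units. After 24 h treatment, reporter RNA was reverse-transcribed, amplified, FAM-labelled and HpaI-digested before CE analysis; activity scored in both directions against DMSO.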
Sequence of Signal transducer and activator of transcription 3 (Homo sapiens) (P40763 whole entry, looked up): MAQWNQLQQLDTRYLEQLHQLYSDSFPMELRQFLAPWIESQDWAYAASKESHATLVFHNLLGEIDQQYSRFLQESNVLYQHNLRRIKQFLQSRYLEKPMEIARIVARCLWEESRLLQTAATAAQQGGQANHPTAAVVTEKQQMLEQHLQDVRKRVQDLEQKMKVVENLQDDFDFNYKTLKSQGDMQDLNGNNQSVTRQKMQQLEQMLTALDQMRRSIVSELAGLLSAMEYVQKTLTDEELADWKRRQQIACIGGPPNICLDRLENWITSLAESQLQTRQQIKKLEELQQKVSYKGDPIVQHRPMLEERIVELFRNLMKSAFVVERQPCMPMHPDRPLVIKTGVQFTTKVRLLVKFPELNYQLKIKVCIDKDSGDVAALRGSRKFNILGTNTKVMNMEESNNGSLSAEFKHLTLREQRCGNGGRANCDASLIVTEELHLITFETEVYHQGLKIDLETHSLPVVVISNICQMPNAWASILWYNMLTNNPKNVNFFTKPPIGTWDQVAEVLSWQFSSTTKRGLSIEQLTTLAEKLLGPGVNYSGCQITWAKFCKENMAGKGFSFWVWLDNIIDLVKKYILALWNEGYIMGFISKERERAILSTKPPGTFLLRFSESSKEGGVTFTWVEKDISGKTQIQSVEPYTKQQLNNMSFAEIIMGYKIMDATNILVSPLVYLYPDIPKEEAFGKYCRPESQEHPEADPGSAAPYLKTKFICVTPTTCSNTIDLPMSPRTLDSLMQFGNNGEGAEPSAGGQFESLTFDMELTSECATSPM

Assay [17] is described as follows: ATG_TA_CIS: Attagene CIS-FACTORIAL HepG2 Assay for human TA Basal Promoter (AID 2282964). The note with it: HepG2 Attagene CIS-factorial TA basal promoter reporter; actives raise or lower the signal. The essentials: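 Background internal-marker endpoint from a 52-component HepG2 cis-reporter panel. Cells treated 24 h; reporter transcripts quantified via RT-PCR and CE fluorescence against DMSO baseline.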

The target in assay [18] is Bile acid receptor (Homo sapiens) (UniProt Q96RI1). In words: ATG_IR1_CIS: Attagene CIS-FACTORIAL HepG2 Assay for human Nuclear Receptor Subfamily 1 Group H Member 4 (NR1H4), IR1 submotif (AID 2282946). The note with it: IR1 reporter transcription, actives raise or lower the signal. The essentials:
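HepG2 cells transiently transfected with multiplexed cis-element reporter units read endogenous transcription factor activity. After 24 h compound exposure, reporter mRNA was quantified by RT-PCR, fluorescent labelling, HpaI digestion and capillary electrophoresis; bidirectional fitting versus DMSO baseline.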

Assay [19] is described as follows: ATG_GRE_CIS: Attagene CIS-FACTORIAL HepG2 Assay for human Glucocorticoid Response Elements (GRE) (AID 2282947). The conditions noted are these: HepG2 GRE cis-reporter, Attagene multiplex mRNA; actives raise or lower the signal. The essentials:
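Multiplexed cis-reporter mRNA induction, HepG2, 24 h post-dose. RT-PCR, FAM-labelled, HpaI-digested amplicons by CE. Bidirectional fit vs DMSO.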

Where “and” joins values, the source holds several entries; their conditions need not be identical. Identical values can stand only once. Some compounds were tested as several samples or in several runs, with calls that do not always agree. Calls of active or inactive are those of the source. The calls were made as follows: active = hit-call score of the fitted dose curve at least 0.9, where 1 is the maximum; inactive = score below 0.9.

Sequence of Transcription factor Sp1 (Homo sapiens) (P08047 whole entry, looked up): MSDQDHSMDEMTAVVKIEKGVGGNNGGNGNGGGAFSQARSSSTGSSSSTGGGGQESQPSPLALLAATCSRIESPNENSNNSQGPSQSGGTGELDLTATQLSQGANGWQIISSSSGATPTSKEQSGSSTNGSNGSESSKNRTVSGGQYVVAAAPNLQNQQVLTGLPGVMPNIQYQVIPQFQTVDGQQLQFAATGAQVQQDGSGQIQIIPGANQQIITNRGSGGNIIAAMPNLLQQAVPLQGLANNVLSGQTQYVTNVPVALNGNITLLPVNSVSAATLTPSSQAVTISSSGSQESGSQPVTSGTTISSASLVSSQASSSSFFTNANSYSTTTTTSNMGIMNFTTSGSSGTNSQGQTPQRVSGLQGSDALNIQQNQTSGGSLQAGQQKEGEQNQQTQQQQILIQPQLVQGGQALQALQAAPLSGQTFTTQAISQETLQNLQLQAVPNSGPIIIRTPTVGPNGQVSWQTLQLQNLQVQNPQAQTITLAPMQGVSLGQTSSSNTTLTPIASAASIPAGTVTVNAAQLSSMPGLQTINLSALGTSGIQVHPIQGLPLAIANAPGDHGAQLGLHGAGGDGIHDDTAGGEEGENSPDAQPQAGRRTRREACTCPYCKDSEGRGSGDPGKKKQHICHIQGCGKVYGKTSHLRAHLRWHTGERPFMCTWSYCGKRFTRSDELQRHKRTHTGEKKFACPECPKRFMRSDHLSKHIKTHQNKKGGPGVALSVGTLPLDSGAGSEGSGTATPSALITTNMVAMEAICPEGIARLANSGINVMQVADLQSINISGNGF
Sequence of Hepatocyte nuclear factor 6 (Homo sapiens) (Q9UBC0 whole entry, looked up): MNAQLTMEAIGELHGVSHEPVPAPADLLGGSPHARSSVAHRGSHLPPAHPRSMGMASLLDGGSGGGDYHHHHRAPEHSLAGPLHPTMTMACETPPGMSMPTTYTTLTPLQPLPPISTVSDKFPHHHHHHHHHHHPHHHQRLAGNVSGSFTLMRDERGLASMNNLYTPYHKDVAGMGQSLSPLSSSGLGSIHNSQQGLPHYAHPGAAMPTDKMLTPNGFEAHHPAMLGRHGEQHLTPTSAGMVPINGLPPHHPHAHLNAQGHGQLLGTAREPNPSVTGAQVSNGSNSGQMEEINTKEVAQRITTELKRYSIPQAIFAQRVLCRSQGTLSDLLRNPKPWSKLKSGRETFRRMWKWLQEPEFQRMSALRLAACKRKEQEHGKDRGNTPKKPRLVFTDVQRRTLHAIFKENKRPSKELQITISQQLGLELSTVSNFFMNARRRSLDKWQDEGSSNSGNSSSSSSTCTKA
Sequence of Bile acid receptor (Homo sapiens) (Q96RI1 whole entry, looked up): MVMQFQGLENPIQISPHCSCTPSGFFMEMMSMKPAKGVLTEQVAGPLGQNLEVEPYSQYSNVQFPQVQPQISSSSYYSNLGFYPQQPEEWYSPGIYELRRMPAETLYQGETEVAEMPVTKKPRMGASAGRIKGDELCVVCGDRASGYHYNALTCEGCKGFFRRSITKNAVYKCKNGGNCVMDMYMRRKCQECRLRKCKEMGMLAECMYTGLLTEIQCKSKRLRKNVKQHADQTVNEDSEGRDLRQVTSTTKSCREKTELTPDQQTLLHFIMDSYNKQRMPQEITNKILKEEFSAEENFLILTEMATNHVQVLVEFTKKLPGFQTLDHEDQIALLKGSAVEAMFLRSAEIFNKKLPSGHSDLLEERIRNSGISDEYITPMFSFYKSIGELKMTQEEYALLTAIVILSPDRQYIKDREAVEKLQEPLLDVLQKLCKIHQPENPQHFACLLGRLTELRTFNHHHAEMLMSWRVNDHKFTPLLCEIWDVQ
Sequence of Paired box protein Pax-6 (Homo sapiens) (P26367 whole entry, looked up): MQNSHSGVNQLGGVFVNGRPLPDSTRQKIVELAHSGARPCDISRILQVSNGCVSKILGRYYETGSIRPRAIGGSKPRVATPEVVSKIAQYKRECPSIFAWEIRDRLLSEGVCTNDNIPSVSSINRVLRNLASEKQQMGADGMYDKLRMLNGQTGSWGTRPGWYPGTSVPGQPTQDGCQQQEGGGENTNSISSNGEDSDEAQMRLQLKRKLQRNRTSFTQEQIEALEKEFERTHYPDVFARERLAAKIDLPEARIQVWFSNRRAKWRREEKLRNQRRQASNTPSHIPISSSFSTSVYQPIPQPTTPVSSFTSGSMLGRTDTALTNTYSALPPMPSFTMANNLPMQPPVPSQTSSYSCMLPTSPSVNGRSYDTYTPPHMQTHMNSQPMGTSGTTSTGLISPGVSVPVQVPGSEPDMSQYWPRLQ

Take `c1ccc(Nc2ccccc2)cc1`: the compound was called inactive in assay [1], in assay [2], in assay [3], in assay [4], in [5] and in [6]. Also, the call in assay [7], in assay [8], in assay [9], in assay [11], in assay [12] and in assay [13] was inactive. Moreover, the compound was called inactive in assay [14], in assay [15], in assay [16] and in assay [17]. Also, the AC50 in assay [4] is 100 µM (active); in assay [10], 64 µM (active) and 37.5 µM (active); in assay [11], 20.6 µM (active).

For `COC(=O)c1c(Cl)nn(C)c1S(=O)(=O)NC(=O)Nc1nc(OC)cc(OC)n1`, the result in [18], in assay [19], in assay [1], in assay [2], in assay [3] and in [4] was inactive. In addition, the call in assay [5], in assay [6], in assay [7], in assay [8], in assay [9] and in assay [10] was inactive. Also, the call in assay [11], in assay [12], in assay [13], in assay [14], in assay [15] and in [16] was inactive. For the same compound, the compound was called inactive in assay [17].

In the case of `CCCN(CCC)c1c([N+](=O)[O-])cc(C(F)(F)F)c(N)c1[N+](=O)[O-]`, the outcome in assay [18], in assay [19], in assay [1], in [2], in [3] and in assay [9] was inactive. Moreover, the compound was classed as inactive in [11], in assay [12], in assay [13], in assay [15], in [16] and in assay [17]. Moreover, the half-maximal activity concentration (AC50) is 13 µM (active) in [4]; 50 µM (active) in assay [5]; 81 µM (active) in assay [6]; 32.5 µM (active) in assay [7]; 29.7 µM (active) in assay [8]; 1.29 µM (active) in assay [10]. Further, in assay [14], the AC50 was 28.9 µM (active).

On to `CN(C)C(=O)Nc1ccc(Cl)c(Cl)c1`, for which the result in [19], in assay [1], in [2], in assay [3], in [4] and in assay [5] was inactive. Moreover, the outcome in assay [6], in assay [7], in [8], in [9], in assay [11] and in assay [12] was inactive. The outcome in assay [13], in assay [14], in [15], in assay [16] and in [17] was inactive. Also, the concentration at half-maximal activity (AC50) in [4] was 62.6 µM (active); in assay [7], 77.4 µM (active); in assay [10], 11.4 µM (active) and 25.4 µM (active); in [11] it was 37 µM (active); in assay [12], 100 µM (active); in assay [14] it was 180 µM (active).

For `CCCCOCCOCCOCc1cc2c(cc1CCC)OCO2`, the result in assay [18], in [1], in [2], in [3], in [4] and in assay [5] was inactive. Besides, the call in [6], in assay [7], in assay [9], in assay [11], in assay [12] and in assay [13] was inactive. The call in assay [14], in assay [15], in assay [16] and in assay [17] was inactive. Moreover, the results for the AC50 in assay [8] and in assay [10] were 8.08 µM (active) and 2.21 µM (active), respectively.

With `CCCOC(=O)NCCCN(C)C`, the outcome in [1], in [2], in assay [3], in assay [4], in assay [5] and in [7] was inactive. Besides, the outcome in [8], in assay [9], in assay [10], in assay [12], in [13] and in [14] was inactive. The call in [15], in assay [16] and in [17] was inactive.

The values above are taken from PubChem BioAssay (EPA / NIEHS).
